Experimental data from the supplement of paper PMC10646978.
± gives the standard deviation.

Legend:
Settings in all cases: modulator concentration 10 µM
[1] = test system: RAW-Dual (murine macrophage reporter line); test: NF-kB reporter (SEAP) activity fold change vs agonist alone; higher = enhanced NF-kB activity
Method in brief: (§1)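 Overnight stimulation with a PRR agonist followed pre-incubation for 1 hour at 37 °C with compound at 10 μM final. This was done in RAW-Dual murine macrophage reporter cells seeded at 50 000 per well in 384-well plates. NF-κB (SEAP, QUANTI-Blue absorbance at 620 nm) and IRF (Lucia luciferase, QUANTI-Luc luminescence) were read from the supernatant. Each reporter's fold change relative to the mean agonist-only control on the same plate was averaged over replicate plates.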

[2] = test system: RAW-Dual (murine macrophage reporter line); test: IRF reporter (Lucia luciferase) activity fold change vs agonist alone; higher = enhanced IRF activity
Method in brief: as §1

[3] = test system: RAW-Dual (murine macrophage reporter line); test: viability score (confluency relative to resting cells, overnight) (fraction); higher = more viable, active = viable (0.7 or more)
Method in brief: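 In 384-well plates, RAW-Dual macrophages received compound at a final 10 μM overnight. Two confluency masks were then made with IncuCyte software from IncuCyte images of all imaged wells. The viability score is defined as confluency relative to resting cells. Passing the cutoff required both masks to lie above 70% of resting cells.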

[4] = agonist: CpG ODN 1826 0.5 ug/mL

| Structure (SMILES) | NF-kB reporter [1, 4] | NF-kB reporter ([1]; agonist: LPS 0.1 ug/mL) | NF-kB reporter ([1]; agonist: MPLA […]) | IRF reporter ([2]; agonist: 3'3'-cGAMP 10 ug/mL) | IRF reporter ([2]; agonist: LPS 0.1 ug/mL) | IRF reporter ([2]; agonist: MPLA […]) | viability score [3] |
| --- | --- | --- | --- | --- | --- | --- | --- |
| COc1cc(C2c3cc4c(cc3C(O)C3COC(=O)C23)OCO4)cc(OC)c1OC (stereo not drawn) | 1.37 ± 0.41 | 0.807 ± 0.077 | 1.08 ± 0.1 | 0.688 ± 0.021 | 1.19 ± 0.17 | 1.51 ± 0.22 | 0.967 (active) |
| Cl.N=C(N)NN | 0.983 ± 0.15 | 1.02 ± 0.29 | 0.917 ± 0.064 | 0.892 ± 0.034 | 1.38 ± 0.27 | 1.25 ± 0.21 | 0.997 (active) |
| O=C1NC(=S)NC(=O)C1=Cc1ccc(OCc2ccc(F)cc2)c(Cl)c1 | 0.918 ± 0.092 | 0.943 ± 0.064 | 0.802 ± 0.05 | 0.765 ± 0.02 | 1.13 ± 0.095 | 0.824 ± 0.14 | 1.01 (active) |
| O=C1CCC(=O)N1C1CC2CCC(C1)N2C(=O)Cc1cccc2ccccc12 (stereo not drawn) | 0.977 ± 0.049 | 1.12 ± 0.099 | 0.913 ± 0.11 | 1.08 ± 0.066 | 1.25 ± 0.076 | 1.16 ± 0.21 | 1.01 (active) |
| COc1ccc(CNCCc2c[nH]c3ccccc23)cc1C | 0.373 ± 0.058 | 0.574 ± 0.054 | 1.22 ± 0.06 | 0.782 ± 0.08 | 1.04 ± 0.052 | 2.55 ± 0.19 | 0.154 (inactive) |
| CCOc1cc(C=C2N=C(c3cccc(C)c3)OC2=O)ccc1OC(=O)Cc1ccccc1 | 0.858 ± 0.069 | 0.959 ± 0.081 | 0.914 ± 0.057 | 0.8 ± 0.024 | 1.19 ± 0.1 | 0.964 ± 0.12 | 1.01 (active) |
| Cc1cc(C(=O)N2C3CCC2c2cncnc2C3)c(C)o1 (stereo not drawn) | 1.03 ± 0.087 | 1.06 ± 0.092 | 1 ± 0.036 | 0.974 ± 0.066 | 0.94 ± 0.06 | 0.832 ± 0.13 | 0.999 (active) |
| O=Cc1cn(Cc2cccc3ccccc23)c2ccccc12 | 0.959 ± 0.16 | 1.01 ± 0.11 | 1.16 ± 0.12 | 1.09 ± 0.03 | 1.25 ± 0.28 | 1.23 ± 0.25 | 0.989 (active) |
| NC(=O)Cn1c(Cc2ccccc2Cl)nc2ccccc21 | 0.97 ± 0.061 | 0.84 ± 0.074 | 0.912 ± 0.031 | 0.996 ± 0.06 | 1.06 ± 0.093 | 0.99 ± 0.13 | 0.997 (active) |
| CC12CCC3C(CCC4CC(O)CCC43C)C1CCC2O (stereo not drawn) | 1.23 ± 0.29 | 0.968 ± 0.059 | 2.43 ± 1.5 | 0.891 ± 0.037 | 1.13 ± 0.18 | 1.21 ± 0.14 | 0.963 (active) |
| COc1ccc2c(c1)[nH]c1c(C)nccc12 | 0.6 ± 0.047 | 0.885 ± 0.074 | 0.949 ± 0.09 | 0.431 ± 0.019 | 0.653 ± 0.11 | 0.594 ± 0.11 | 1.03 (active) |
| COc1cc([C@@H]2c3cc4c(cc3[C@H](O)[C@H]3COC(=O)[C@H]23)OCO4)cc(OC)c1OC [Prestw-782] | 2.45 ± 0.14 | 1.61 ± 0.098 | 2.69 ± 0.16 | 0.0908 ± 0.0036 | 1.48 ± 0.1 | 1.6 ± 0.31 | 0.721 (active) |
| Nc1ccncc1 | 1 ± 0.24 | 1.03 ± 0.078 | 0.879 ± 0.056 | 0.514 ± 0.022 | 0.929 ± 0.11 | 0.976 ± 0.25 | 0.858 (active) |
| Clc1cccc(CNCCc2c[nH]c3ccccc23)c1 | 0.317 ± 0.028 | 0.978 ± 0.11 | 0.992 ± 0.099 | 1.13 ± 0.028 | 2.3 ± 0.24 | 1.7 ± 0.26 | 0.258 (inactive) |
